From PubChem BioAssay
Hits are enriched below; roughly 3% of the tested compounds scored in any of these assays.
INS promoter inh = TRM-6 insulin promoter activity inhibition | TRM-6 cells (human fetal islet line), insulin promoter-eGFP reporter, imaging; reporter expression induced with tamoxifen | inhibition, % at 2 µM | actives 0.9% (n = 130,000) | AID 1273;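 active = inhibition above the mean plus 3 SD, with well images judged a real hit on visual review, cut at about 60% in these data, passing the limit was not always enough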
Measles CPE = protection of cells from measles virus; Measles virus-infected cells, CPE protection, absorbance; actives 1.5% (n = 140,000); protection (pct of control), % at 4 µM; in the data active = protection mostly above about 24%, no sharp cut-off; inactive = mostly below about 26%
ROMK mod = human ROMK K+ channel modulation, primary screen | actives 2% (n = 130,000) | P48048 | Tet-inducible ROMK, thallium flux fluorescence; actives lie on both sides | B-score at 10 µM;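 active = signal ratio slope over the read window, or its plate-corrected B-score, at least 3 SD from the plate mean, either direction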;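 note: B-score of the F/F0 ratio slope over 7 to 12 s after thallium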
Target sequence (P48048 whole entry, looked up): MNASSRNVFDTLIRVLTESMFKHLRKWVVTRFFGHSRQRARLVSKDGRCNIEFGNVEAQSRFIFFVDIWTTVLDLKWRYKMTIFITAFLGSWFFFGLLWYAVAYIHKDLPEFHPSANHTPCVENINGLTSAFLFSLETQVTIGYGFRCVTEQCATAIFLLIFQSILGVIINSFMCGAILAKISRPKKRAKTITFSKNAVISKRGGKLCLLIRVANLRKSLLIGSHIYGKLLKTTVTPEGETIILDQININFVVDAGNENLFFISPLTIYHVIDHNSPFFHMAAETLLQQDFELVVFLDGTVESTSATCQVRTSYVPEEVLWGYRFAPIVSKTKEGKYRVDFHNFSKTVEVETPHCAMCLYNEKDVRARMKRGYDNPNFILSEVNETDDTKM
sdo1 growth = compounds rescuing growth of sdo1-depleted yeast, bone marrow failure model | z-score at 10 µM | S. cerevisiae sdo1-depleted JHY4D growth rescue, OD600 30 h; hits give high values; pdr5 snq2 efflux-pump mutant strain | actives 0.21% (n = 140,000);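 active = z-score above 3 at both the 24 hr and the 30 hr optical density reads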;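 note: z-score against mean and SD of all compound wells on the same plate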
Active calls of the source: *; [ ] = another dose, or the depositor's remark.

Results for Cc1c(O)c(CN2CCCC(C)C2)cc2c3c(c(=O)oc12)CCC3 (configuration not stated) ?
ROMK mod: 1.25

Results for O=C(CCNc1cc(Cl)cc(Cl)c1)c1cccs1 ?
Measles CPE: 45.2*; ROMK mod: 0.0952; sdo1 growth: -1.49

What do the screens show for `CC1CCN(CC(=O)N2c3ccccc3CCc3ccccc32)CC1`?
INS promoter inh: -15.8; Measles CPE: 18.2; ROMK mod: -0.821; sdo1 growth: -0.41

Results for CCOC(=O)Cc1nnc(Nc2cc(C)ccc2C)c2ccccc12 ?
ROMK mod: -0.162

Results for O=C(NCCCN1CCOCC1)c1c(O)c2cc(Br)cc(Br)c2[nH]c1=O ?
INS promoter inh: -197.7; ROMK mod: -3.32*

What do the screens show for `Cc1ccc(NC(=O)C2CCCN(S(=O)(=O)c3cnc[nH]3)C2)c(Br)c1` (configuration not stated)?
Measles CPE: 29.4*; sdo1 growth: 0.78

What do the screens show for `O=C(OCc1c(Cl)cccc1Cl)c1ccncc1`?
Measles CPE: 3.1; sdo1 growth: -1.28

What do the screens show for `Clc1ccc(SCCCCN2CCNCC2)cc1`?
INS promoter inh: 6.9; Measles CPE: 9.8; sdo1 growth: -0.45

Results for C=CCn1c(-c2ccc(Cl)cc2)cnc1SC(C)C(=O)NC(N)=O (configuration not stated) ?
INS promoter inh: -357.1; ROMK mod: -0.759

How did CCN=c1scc(-c2ccccc2)n1/N=C/c1ccccn1 do in these assays?
Measles CPE: 61.9*; sdo1 growth: -0.96

How did CCOC(=O)Cc1cc(=O)n2[nH]cc(-c3cccc(Br)c3)c2n1 do in these assays?
ROMK mod: 0.83

How did COCCCN(C(=S)Nc1cc(C)cc(C)c1)C(C)c1ccncc1 (configuration not stated) do in these assays?
INS promoter inh: -22.2; Measles CPE: 0.4; ROMK mod: 1.62; sdo1 growth: -0.11

How did C/C(=N\NC(N)=S)C1(C)CC2(CC(C)(C)OC2=O)C(=O)O1 (configuration not stated) do in these assays?
ROMK mod: -0.425

Results for CCOc1ccc(-c2nnc(-c3snc(-c4ccc(F)cc4)c3N=CN(C)C)o2)cc1 ?
Measles CPE: 5.1; sdo1 growth: -1.15

Results for Cc1ccc(-c2nnn(CC(=O)Nc3ccccc3-c3ccccc3)n2)c(-n2cnnn2)c1 ?
Measles CPE: 41.7*; ROMK mod: 1.16; sdo1 growth: 0.16

How did CC(C)c1ccccc1OCC(=O)NCC(c1cccs1)N1CCOCC1 (configuration not stated) do in these assays?
INS promoter inh: -40.0; Measles CPE: 29.5*; sdo1 growth: -0.28

How did O=C(CN(Cc1ccccc1)S(=O)(=O)c1ccccc1)N1CCOCC1 do in these assays?
INS promoter inh: -37.8; Measles CPE: 38.1*; sdo1 growth: 0.09

Results for CC(=O)Nc1c(C(=O)c2ccccc2)oc2ccccc12 ?
INS promoter inh: 71.4*; Measles CPE: 27.9; ROMK mod: -0.367; sdo1 growth: -0.26

How did Cc1nc(N2CCN(S(=O)(=O)c3ccc(F)cc3)CC2)c2c(-c3cccs3)csc2n1 do in these assays?
INS promoter inh: -63.6; ROMK mod: -0.838

How did CCN=C1Sc2nc3ccc(OCC)cc3cc2CN1CCOC do in these assays?
INS promoter inh: 21.6; Measles CPE: 8.5; ROMK mod: 0.0353; sdo1 growth: -0.55

What do the screens show for `CCc1cc[n+](-c2nc3ccccc3nc2[N-]S(=O)(=O)c2ccc(Br)s2)cc1`?
INS promoter inh: 7.7; Measles CPE: 9.2; sdo1 growth: 0.61

Results for CSc1nnc2c3ccccc3n(CCc3ccccc3)c2n1 ?
INS promoter inh: -28.1; Measles CPE: 54.9*; ROMK mod: 0.427; sdo1 growth: -1.67

How did Cc1ccccc1C(=O)Nc1ccc(Br)c(C)n1 do in these assays?
INS promoter inh: -28.0; Measles CPE: 13.7; sdo1 growth: -0.13

What do the screens show for `CCCCn1c(CN(C)Cc2ccccc2)nc2c1c(=O)n(C)c(=O)n2C`?
INS promoter inh: 71.4*; Measles CPE: 10.5; ROMK mod: -1.96; sdo1 growth: -0.77

What do the screens show for `CCOc1ccnc(OCC)c1Br`?
INS promoter inh: 78.6*; Measles CPE: 4.1; ROMK mod: 0.448; sdo1 growth: 2.19

What do the screens show for `O=C(O)CC1SC(=Nc2ccccc2)N(c2ccccc2)C1=O` (configuration not stated)?
INS promoter inh: -3.9; Measles CPE: 50.8*; ROMK mod: 0.0216; sdo1 growth: -0.32

Results for O=C(NCc1ccco1)c1sc(=S)n2c1[nH]c(=O)c1ccccc12 ?
INS promoter inh: 35.7; Measles CPE: 13.8; ROMK mod: -3.69*; sdo1 growth: -0.22

Results for Cc1ccc(S(=O)(=O)Oc2ccc3c(c2)O/C(=C\c2cccnc2)C3=O)cc1 ?
INS promoter inh: -4.2; Measles CPE: 33.1*; ROMK mod: -1.13; sdo1 growth: -2.47

Results for COc1ccc(S(=O)(=O)N(CC(=O)N2CCOCC2)Cc2ccccc2)cc1 ?
Measles CPE: 17.8; sdo1 growth: -0.03

What do the screens show for `CC1CCCCC1NC(=O)c1cc2ccccc2o1` (configuration not stated)?
INS promoter inh: -53.9; Measles CPE: 5.3; ROMK mod: -0.765; sdo1 growth: -0.97

Results for COc1cc2[nH]c(=O)c(C(=O)NCCCN3CCOCC3)c(O)c2cc1OC ?
ROMK mod: 0.561

Results for C/C(=N\NC(=O)CSCc1ccc([N+](=O)[O-])cc1)c1cccc(Br)c1 ?
INS promoter inh: -50.0; Measles CPE: 35.4*; ROMK mod: 0.048; sdo1 growth: -0.53

Results for Cc1ccccc1NC(=O)CSc1nnc(Cc2ccccc2)o1 ?
INS promoter inh: 75.0*; Measles CPE: 37.2; sdo1 growth: -0.13

How did CCOc1nc(NC(=O)NS(=O)(=O)c2ccccc2F)nc(-c2ccccc2)n1 do in these assays?
INS promoter inh: 90.9*; ROMK mod: -0.845

What do the screens show for `COc1ccccc1N(CN1C(=O)c2ccccc2C1=O)C(=O)c1cccc(C)c1`?
Measles CPE: 9.9; sdo1 growth: -0.15

Results for Clc1ccc(-n2ncc3c(NCc4ccco4)ncnc32)cc1 ?
Measles CPE: 7.4; ROMK mod: 3.88*; sdo1 growth: -0.45[13.2 µM]

Results for Cc1nn(CCCC(=O)NCc2ccc(F)cc2)c(C)c1[N+](=O)[O-] ?
INS promoter inh: -25.9; Measles CPE: 3.4; ROMK mod: -0.75; sdo1 growth: 0.13
